# Several values for one entry are separate records, joined by “and”; a condition that tells them apart may be missing. Equal values may be shown once. Results filed as inconclusive are left out. A call without a number means that no potency is given here. Some structures have more than one record in an assay (separate samples or runs), and their calls can disagree. Activity calls are given as the source filed them. Unless noted, calls come from the whole dose curve; as a rule, active = well fitted curve in the direction sought with a large enough effect in the repeat runs; inconclusive = weak or mixed curves; inactive = no such curve, though single readings can be large; an effect the other way counts as inactive or inconclusive.
# Columns and labels:
# [1] = molecular target: Luciferin 4-monooxygenase (Photinus pyralis) (UniProt P08659); experiment: qHTS assay to identify small molecule inhibitors of firefly luciferase (AID 1224835); note: nearly all actives have a fitted effect of over 25% in size; note: potency is the fitted concentration of half-maximal effect; details: purified P. pyralis luciferase, luminescence inhibition; series mostly up to 115 µM
# Outline: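 Biochemical qHTS: compounds run as interplate titrations against purified firefly enzyme, with D-luciferin and ATP each at its KM concentration. Light output recorded by CCD imaging.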
# [2] = qHTS assay to identify small molecule agonists of the constitutive androstane receptor (CAR) signaling pathway - cell viability counter screen (AID 1224836); details: HepG2-CYP2B6-hCAR viability, CellTiter-Fluor, 23 h, PK11195 added to every well; series mostly up to 92.4 µM; note: nearly all actives have a fitted effect of over 45% in size; note: potency is the fitted concentration of half-maximal effect
# Outline: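 HepG2-CYP2B6-hCAR, 2500 cells/well, 4 h pre-incubation; cpd 15 conc + PK11195 0.75 uM final; 23 h, 37 C/5% CO2; CellTiter-Fluor, fluorescence.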
# [3] = qHTS assay to identify small molecule antagonists of the constitutive androstane receptor (CAR) signaling pathway - cell viability counter screen (AID 1224837); details: HepG2-CYP2B6-hCAR viability, CellTiter-Fluor, 23 h, co-treated with 50 nM CITCO; series mostly up to 92.4 µM; note: nearly all actives have a fitted effect of over 45% in size; note: potency is the fitted concentration of half-maximal effect
# Outline: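 Counter screen run in HepG2-CYP2B6-hCAR cells: 4 hr settle, compound titration (15 concentrations) with 50 nM CITCO, 23 hr at 37 C/5% CO2, CellTiter-Fluor fluorescence.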
# [4] = molecular target: Nuclear receptor subfamily 1 group I member 3 (Homo sapiens) (UniProt Q14994); experiment: qHTS assay to identify small molecule antagonists of the constitutive androstane receptor (CAR) signaling pathway (AID 1224838); details: HepG2-CYP2B6-hCAR luciferase, CITCO-stimulated, 24 h; series mostly up to 92.4 µM;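 note: HepG2 cells stably expressing hCAR with CYP2B6 luciferase reporter stimulated by CITCO; nearly all actives have a fitted effect of over 40% in size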; note: potency is the fitted concentration of half-maximal effect
# Outline: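 Cell line: HepG2 double-stable for hCAR and CYP2B6-2.2kb reporter. Agonist: CITCO, 50 nM final. Compounds: 15 concentrations, 24 h, 37 C. Detection: ONE-Glo luminescence.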
# [5] = molecular target: Nuclear receptor subfamily 1 group I member 3 (Homo sapiens) (UniProt Q14994); experiment: qHTS assay to identify small molecule agonists of the constitutive androstane receptor (CAR) signaling pathway (AID 1224839); details: HepG2 hCAR CYP2B6-luciferase, agonist mode, 24 h; series mostly up to 92.4 µM;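 note: HepG2 cells stably carrying human CAR and a CYP2B6 luciferase reporter; nearly all actives have a fitted effect of over 15% in size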
# Outline: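 HepG2-CYP2B6-hCAR cells, 2500/well, 4 h pre-incubation; compounds 15 conc.; PK11195 0.75 uM final; 24 h, 37 C/5% CO2; ONE-Glo luciferase read.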
# [6] = qHTS assay to identify small molecule antagonists of the estrogen related receptor signaling pathway with the pleiotropic PPARgamma coactivator (PGC) from Tox21 10K library - cell viability counter screen (AID 1224840; active = well fitted cell-killing curve with a large enough effect in the repeat runs, not every such curve was filed as active; note: nearly all actives have a fitted effect of over 40% in size; note: potency is the fitted concentration of half-maximal effect); details: PGC/ERR reporter cells viability, CellTiter-Fluor, 17.5 h; series mostly up to 92.4 µM
# Outline: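 Following seeding of 2,000 PGC/ERR cells/well and 6 hours' incubation, test compounds were delivered in DMSO. The plates then sat 17.5 hours at 37 C before a fluorogenic live-cell protease reagent (CellTiter-Fluor) was read after 30 min.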
# [7] = qHTS assay to identify small molecule agonists of the estrogen related receptor signaling pathway with the pleiotropic PPARgamma coactivator (PGC) from Tox21 10K library (AID 1224842); details: PGC/ERR reporter cell line, luciferase ONE-Glo, 18 h; series mostly up to 92.4 µM; note: nearly all actives have a fitted effect of over 15% in size
# Outline: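 PGC/ERR reporter cell line, 2,000 cells per well, incubated 6 h at 37 C before 23 nL compound in DMSO was added. After 18 h at 37 C, One-Glo luminescence read following 30 min at room temperature.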
# [8] = qHTS assay to identify small molecule agonists of the hypoxia (HIF-1) signaling pathway - cell viability counter screen (AID 1224844; calls by dose curve; note: nearly all actives have a fitted effect of over 50% in size; note: potency is the fitted concentration of half-maximal effect); details: HRE-bla ME-180 viability, CellTiter-Glo luminescence, 17 h; series mostly up to 76.8 µM
# Outline: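 Cells (HRE-bla ME-180, 2,000 per well) sat 5 hrs at 37C, got compound for 17 hrs, were read for CCF4-AM FRET, and were finally lysed with CellTiter-Glo for a 30 min room-temperature luminescence read.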
# [9] = qHTS assay to identify small molecule agonists of H2AX (AID 1224845; active = well fitted activation curve with a large enough effect in the signal ratio in the repeat runs, not every such curve was filed as active; the % refers to the signal ratio); details: CHO-K1 phospho-H2AX Ser139 HTRF, 3 h; series mostly up to 154 µM
# Outline: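 Wild-type CHO-K1 cells, plated overnight, exposed 3hr at 37C to 15 concentrations (0.76% DMSO final). Lysed, then HTRF anti-pH2AX (S139) cryptate and anti-H2AX-d2 antibodies, 24 hr room temperature; 665/620 nm emission read.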
# [10] = qHTS assay to identify small molecule agonists of H2AX - cell viability counter screen (AID 1224847; calls by dose curve; note: nearly all actives have a fitted effect of over 30% in size; note: potency is the fitted concentration of half-maximal effect); details: CHO-K1 viability, CellTiter-Glo luminescence, 3 h; series mostly up to 154 µM
# Outline: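 Cells plated first: CHO-K1, 1000 per well in 10% FBS medium, incubated overnight at 37C. Then 15-point compound titration added (final DMSO 0.76%) for 3 hr. Finally CellTiter-Glo added and luminescence read.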
# [11] = qHTS assay to identify small molecule antagonists of the estrogen related receptor (ERR) signaling pathway from Tox21 library (AID 1224848); details: ERR reporter cell line, luciferase antagonist mode, 18 h; series mostly up to 92.4 µM; note: potency is the fitted concentration of half-maximal effect; nearly all actives have a fitted effect of over 50% in size
# Outline: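 ERR reporter cell line (from NTP) seeded 2,000 cells/well, rested 6 h at 37 C/5% CO2, then pin-dosed with compounds in DMSO. After 18 h at 37 C, ONE-Glo added; luminescence read after 30 min at room temperature.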
# [12] = qHTS assay to identify small molecule agonists of the estrogen related receptor (ERR) signaling pathway from Tox21 library (AID 1224849; calls by dose curve; note: nearly all actives have a fitted effect of over 15% in size); details: ERR reporter cell line, ONE-Glo luciferase, 18 h
# Outline: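 Screening used an NTP-provided ERR luciferase cell line. Compounds in DMSO were added 6 h after seeding and left 18 h at 37 C before a 30 min ONE-Glo step and luminescence reading.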
# [13] = qHTS RealTime-Glo MT Cell Viability Assay in HepG2 cells - 24 hour (AID 1224867); details: RealTime-Glo luminescence; series mostly up to 76.8 µM; note: nearly all actives have a fitted effect of over 50% in size; note: potency is the fitted concentration of half-maximal effect
# Outline: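 Cell number in HepG2 cultures estimated from NanoLuc luminescence generated by metabolic reduction of a prosubstrate by living cells. The homogeneous, nonlytic format allowed repeated reads at 0, 8, 16, 24, 32 and 40 h of compound exposure.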
# [14] = A CellTox Green Cytotoxicity Assay to monitor cytotoxicity in HEK293 cells - 0 hour (AID 1224869); details: CellTox Green fluorescence; series mostly up to 76.8 µM; note: nearly all actives have a fitted effect of over 50% in size
# Outline: (§1)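 Fluorescence intensity, read at 0, 8, 16, 24, 32 and 40 h of compound treatment, reflected dye binding to DNA of dead HEK293 cells; compounds (23 nL, DMSO) were added 5 h after plating cells with reagent.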
# [15] = qHTS RealTime-Glo MT Cell Viability Assay in HepG2 cells - 40 hour (AID 1224870); details: RealTime-Glo luminescence; series mostly up to 76.8 µM; note: nearly all actives have a fitted effect of over 50% in size; note: potency is the fitted concentration of half-maximal effect
# Outline: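 HepG2 cells (600/well) mixed with RealTime-Glo MT reagent, settled 5 h at 37 C/5% CO2 before compound addition. Nonlytic NanoLuc luminescence from viable-cell prosubstrate reduction read repeatedly during 40 h treatment at 37 C.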
# [16] = A CellTox Green Cytotoxicity Assay to monitor cytotoxicity in HEK293 cells - 40 hour (AID 1224871); details: CellTox Green fluorescence; series mostly up to 76.8 µM; note: nearly all actives have a fitted effect of over 45% in size; note: potency is the fitted concentration of half-maximal effect
# Outline: as §1
# [17] = molecular target: Thyrotropin receptor (Homo sapiens) (UniProt P16473); experiment: qHTS assay to identify small molecule agonists of the thyroid stimulating hormone receptor (TSHR) signaling pathway (AID 1224843; calls by dose curve; note: nearly all actives have a fitted effect of over 45% in size); details: TSHR-HEK293 cells, cAMP HTRF, agonist mode, 30 min; series mostly up to 92.4 µM
# Outline: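 TSHR-HEK293 cells in agonist mode, 30 min room-temperature step, then cAMP measured by competitive HTRF (cAMP-d2 with anti-cAMP cryptate) after 1 h at room temperature. Tested at 15 concentrations in triplicate.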
# [18] = qHTS assay to identify small molecule agonists of the hypoxia (HIF-1) signaling pathway (AID 1224846; active = well fitted activation curve with a large enough effect in the signal ratio in the repeat runs, not every such curve was filed as active; the % refers to the signal ratio); details: HRE-bla ME-180 cells, beta-lactamase ratio, 17 h; series mostly up to 76.8 µM
# Outline: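 A low-serum medium (0.5% dialyzed FBS) holding 2,000 HRE-bla ME-180 cells per well is preincubated for 5 hrs, dosed with compounds by pintool, and kept a further 17 hrs at 37C, 5% CO2 before CCF4-AM FRET detection of beta-lactamase.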
# [19] = qHTS RealTime-Glo MT Cell Viability Assay in HEK293 cells - 32 hour (AID 1224868); details: RealTime-Glo luminescence; series mostly up to 76.8 µM; note: nearly all actives have a fitted effect of over 50% in size; note: potency is the fitted concentration of half-maximal effect
# Outline: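 Homogeneous bioluminescent viability format in HEK293 cells (600 cells/well). Following 5 h at 37 C/5% CO2, 23 nL compound was pintooled; the signal was measured repeatedly during 40 h incubation.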
# [20] = qHTS assay to identify small molecule antagonists of the estrogen related receptor signaling pathway with the pleiotropic PPARgamma coactivator (PGC) from Tox21 10K library (AID 1224841; call rule not given here); details: PGC/ERR reporter cell line, ONE-Glo luciferase, 18 h; series mostly up to 92.4 µM
# Outline: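 qHTS antagonist format: PGC/ERR cells, 2k/well, compound in DMSO by pin transfer after 6 h attachment, 18 h treatment at 37 C, One-Glo luminescence read at 30 min.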
# Nuclear receptor subfamily 1 group I member 3 (Homo sapiens), sequence (Q14994 whole entry, looked up): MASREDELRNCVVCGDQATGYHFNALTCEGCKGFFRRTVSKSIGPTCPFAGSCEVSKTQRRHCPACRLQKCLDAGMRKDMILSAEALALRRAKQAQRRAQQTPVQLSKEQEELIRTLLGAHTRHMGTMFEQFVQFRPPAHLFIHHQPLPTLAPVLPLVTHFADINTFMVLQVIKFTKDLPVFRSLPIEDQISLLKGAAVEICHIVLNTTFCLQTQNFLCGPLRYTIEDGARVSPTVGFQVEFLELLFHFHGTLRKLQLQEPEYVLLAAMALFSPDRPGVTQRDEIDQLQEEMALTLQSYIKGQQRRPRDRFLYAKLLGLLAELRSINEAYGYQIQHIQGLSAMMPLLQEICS
# Thyrotropin receptor (Homo sapiens), sequence (P16473 whole entry, looked up): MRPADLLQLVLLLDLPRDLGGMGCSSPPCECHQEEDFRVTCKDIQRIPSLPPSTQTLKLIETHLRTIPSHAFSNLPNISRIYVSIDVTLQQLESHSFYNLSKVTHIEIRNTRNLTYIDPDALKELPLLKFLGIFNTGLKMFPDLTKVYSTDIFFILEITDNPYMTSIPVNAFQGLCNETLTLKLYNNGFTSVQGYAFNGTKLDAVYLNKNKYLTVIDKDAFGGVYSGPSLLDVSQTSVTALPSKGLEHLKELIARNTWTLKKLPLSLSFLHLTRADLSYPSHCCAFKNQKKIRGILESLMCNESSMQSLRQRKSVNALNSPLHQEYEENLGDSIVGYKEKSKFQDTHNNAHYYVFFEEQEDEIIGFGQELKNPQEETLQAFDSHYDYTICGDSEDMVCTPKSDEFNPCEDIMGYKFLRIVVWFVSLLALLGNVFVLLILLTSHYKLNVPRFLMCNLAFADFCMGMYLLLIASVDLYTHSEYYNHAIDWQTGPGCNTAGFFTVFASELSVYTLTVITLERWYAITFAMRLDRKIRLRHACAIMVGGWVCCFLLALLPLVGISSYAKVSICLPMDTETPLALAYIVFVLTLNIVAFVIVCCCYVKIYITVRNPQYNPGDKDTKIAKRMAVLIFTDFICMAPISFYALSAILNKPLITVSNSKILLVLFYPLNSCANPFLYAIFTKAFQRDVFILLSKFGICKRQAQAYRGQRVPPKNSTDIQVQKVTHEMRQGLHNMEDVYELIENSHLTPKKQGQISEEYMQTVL
# Luciferin 4-monooxygenase (Photinus pyralis), sequence (P08659 whole entry, looked up): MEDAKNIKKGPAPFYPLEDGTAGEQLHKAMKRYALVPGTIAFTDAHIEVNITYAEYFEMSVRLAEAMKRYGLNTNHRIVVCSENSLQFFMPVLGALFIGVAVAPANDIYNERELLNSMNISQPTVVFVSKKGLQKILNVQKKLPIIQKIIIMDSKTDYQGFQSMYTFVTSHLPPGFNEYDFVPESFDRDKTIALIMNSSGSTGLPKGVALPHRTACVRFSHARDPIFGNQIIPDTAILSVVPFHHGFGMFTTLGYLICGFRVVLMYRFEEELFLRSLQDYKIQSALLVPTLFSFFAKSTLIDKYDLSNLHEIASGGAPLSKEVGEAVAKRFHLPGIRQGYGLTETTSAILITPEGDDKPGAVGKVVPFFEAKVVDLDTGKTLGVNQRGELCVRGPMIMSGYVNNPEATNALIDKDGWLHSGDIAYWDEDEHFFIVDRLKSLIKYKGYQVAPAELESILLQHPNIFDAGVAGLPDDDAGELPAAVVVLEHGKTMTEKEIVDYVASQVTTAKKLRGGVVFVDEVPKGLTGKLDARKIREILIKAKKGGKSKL
structure (smiles),measurement,setting,value
CCCCCCCCCCCCCC[N+](C)(C)C,Potency,[1],68.6 µM (active)
same,Potency,[2],23.5 µM (active)
same,Potency,[3],13.2 µM (active) and 27.3 µM (active)
same,Potency,[4],59.1 µM (active) and inactive
same,Potency,[5],inactive
same,Potency,[6],23.5 µM (active) and 54.4 µM (active) and inactive
same,Potency,[7],inactive
same,Potency,[8],42.2 µM (active)
same,Potency,[9],inactive
same,Potency,[10],38.8 µM (active) and 50.4 µM (active)
same,Potency,[11],2.64 µM (active) and 4.32 µM (active) and 8.41 µM (active)
same,"activity change, positive = activation",[12]; at 42.5 µM (top of the series),-50% (inactive)
same,"activity change, positive = activation",[12]; at 92.4 µM (top of the series),-78.5% (inactive) and -74.4% (inactive)
same,Potency,[13],11.9 µM (active) and 21.8 µM (active) and 23.9 µM (active)
same,Potency,[14],inactive
same,Potency,[15],7.5 µM (active) and 17.4 µM (active) and 23.9 µM (active)
same,Potency,[16],29.9 µM (active) and 48.9 µM (active) and 26.8 µM (active)
OC/C=C/CO,Potency,[1],inactive
same,Potency,[2],inactive
same,Potency,[3],inactive
same,Potency,[4],inactive
same,Potency,[5],inactive
same,Potency,[6],inactive
same,Potency,[17],inactive
same,Potency,[8],inactive
same,Potency,[9],inactive
same,Potency,[18],inactive
same,Potency,[13],inactive
same,Potency,[19],inactive
same,Potency,[14],inactive
same,Potency,[15],inactive
same,Potency,[16],inactive
CC(C)(C)NSc1nc2ccccc2s1,Potency,[1],18.1 µM (active)
same,Potency,[2],inactive
same,Potency,[3],inactive
same,Potency,[4],inactive
same,Potency,[5],inactive
same,Potency,[6],inactive
same,Potency,[17],inactive
same,Potency,[8],inactive
same,Potency,[9],inactive
same,Potency,[18],inactive
same,Potency,[10],inactive
same,Potency,[13],inactive
same,Potency,[14],inactive
same,Potency,[15],inactive
same,Potency,[16],inactive
CCCCOC(=O)CC,Potency,[1],inactive
same,Potency,[2],inactive
same,Potency,[3],inactive
same,Potency,[4],inactive
same,Potency,[5],inactive
same,Potency,[6],inactive
same,Potency,[17],inactive
same,Potency,[8],inactive
same,Potency,[9],inactive
same,Potency,[18],inactive
same,Potency,[10],inactive
same,Potency,[13],inactive
same,Potency,[19],inactive
same,Potency,[14],inactive
same,Potency,[15],inactive
CCN1C(=O)c2ccccc2C1Nc1ccc(OCCN2CCCCC2)cc1 (centres undefined),Potency,[1],inactive
same,Potency,[2],inactive
same,Potency,[3],inactive
same,Potency,[4],inactive
same,Potency,[5],inactive
same,Potency,[6],inactive
same,Potency,[17],inactive
same,Potency,[8],inactive
same,Potency,[9],inactive
same,Potency,[18],inactive
same,Potency,[10],inactive
same,Potency,[13],inactive
same,Potency,[19],5.35 µM (active)
same,Potency,[14],inactive
same,Potency,[15],inactive
same,Potency,[16],inactive
CCOC(=O)c1ccc(C2CCC(NC[C@H](O)COc3ccc(O)c(NS(C)(=O)=O)c3)CC2)cc1 (some centres undefined),Potency,[1],inactive
same,Potency,[2],inactive
same,Potency,[3],inactive
same,Potency,[4],inactive
same,Potency,[5],inactive
same,Potency,[6],63.3 µM (active)
same,Potency,[20],inactive
same,Potency,[8],inactive
same,Potency,[18],inactive
same,Potency,[11],56.4 µM (active)
same,"activity change, positive = activation",[12]; at 92.4 µM (top of the series),-46.8% (inactive)
same,Potency,[13],45.2 µM (active)
same,Potency,[19],20.2 µM (active)
same,Potency,[14],inactive
same,Potency,[15],50.7 µM (active)
CCO[Si](OCC)(OCC)OCC,Potency,[1],inactive
same,Potency,[2],inactive
same,Potency,[3],inactive
same,Potency,[4],inactive
same,Potency,[5],inactive
same,Potency,[6],inactive
same,Potency,[17],inactive
same,Potency,[8],inactive
same,Potency,[9],inactive
same,Potency,[18],inactive
same,Potency,[10],inactive
same,Potency,[13],inactive
same,Potency,[19],inactive
same,Potency,[14],inactive
same,Potency,[15],inactive
same,Potency,[16],inactive
